Data published in PubChem BioAssay AID624404 (Broad Institute, 2012).
About 710 (39%) of roughly 1,800 compounds were called active. Roughly 28% stayed inconclusive and do not appear here.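 Rule for the calls: active = luciferase signal rise whose fitted curve crosses a set activity limit at or below the top valid tested dose; inconclusive = flat fit with 30 to 70% rise, or poor fit; inactive = signal falling, flat within 30%, or crossing above top dose.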 Only a sample is shown. Results with a measured potency or affinity are listed apart.

Test: reporter signal increase, D54 LucT cells – cell-based, luminescence, cherry pick, counter-screen for N-linked glycosylation inhibitor project, dose response (AID 624404)
Conditions: D54 LucT luciferase reporter counterscreen, 24 h; series mostly up to 19.5 µM
With `CCOC(=O)c1ccc(N=c2sc(C(=O)OC)cc(=O)n2Cc2ccco2)cc1` the outcome was “inactive”.
With `CCn1cc([N+](=O)[O-])c(C(=O)Nc2nc(-c3ccc(C)c(C)c3)c(C)s2)n1` the outcome was “inactive”.
With `COc1cccc(Oc2ccc(C(F)(F)F)cc2NC(=O)CN2C(=O)NC3(CCCC3)C2=O)c1` the outcome was “inactive”.
In the case of `COC(=O)c1cc(OC)c(OC)cc1NC(=S)NC(=O)c1ccco1`, the outcome is reported as “inactive”.
In the case of `CCN(CC)CCCNc1nc2ccccc2c2nc(-c3ccncc3)nn12`, the outcome is reported as “inactive”.
With `CN(C)CCCNc1c2c(nc3ccccc13)CCC2` the outcome was “inactive”.
In the case of `Cc1cc(NCCCN(C)C)n2c(nc3ccccc32)c1C#N`, the outcome is reported as “inactive”.
With `c1ccc(CNc2nc(NCCc3ccncc3)c3sccc3n2)cc1` the outcome was “inactive”.
For `CN(C)CCOc1nc(-c2ccccc2)nc2c1oc1ccccc12`, the outcome was “inactive”.
In the case of `O=C(CSc1ncnc2nc[nH]c12)c1ccc([N+](=O)[O-])cc1`, the outcome is reported as “inactive”.
With `COc1cc(C(=O)OCC(=O)c2cc(C)n(C)c2C)cc(OC)c1OC` the outcome was “inactive”.
For `COc1cc(COCC(O)CN2CCN(CCN3C(=O)c4cccc5cccc(c45)C3=O)CC2)cc(OC)c1OC` (stereo unspecified), the outcome was “inactive”.
With `C=CCOc1ccc2nc(NC(=O)OC)[nH]c2c1` the outcome was “inactive”.
For `Cc1noc2ncnc(Sc3ccccc3Cl)c12`, the outcome was “inactive”.
With `CCc1nn2c(N(C)CCO)cc(C)nc2c1-c1ccc(F)cc1` the outcome was “inactive”.
For `OC1CCCN(Cc2c3ccccc3cc3ccccc23)C1` (stereo unspecified), the outcome was “inactive”.
In the case of `CCOC(=O)c1cnc2c(C)cc(C)cc2c1NCCCN1CCOCC1`, the outcome is reported as “inactive”.
For `CN(C)CCNC(=O)c1cccc2nc3c(ccc4ccccc43)nc12`, the outcome was “inactive”.
For `CCOC(=O)c1cc2sccc2n1CC(=O)N1CCc2ccccc21`, the outcome was “inactive”.
For `COc1cc(-c2noc(C)c2/C=C/c2ccc(N)cc2)cc(OC)c1OC`, the outcome was “inactive”.
For `Cc1ccc(Nc2nnc(SCC(=O)Nc3ncc(S(=O)(=O)c4ccc([N+](=O)[O-])cc4)s3)s2)cc1`, the outcome was “inactive”.
In the case of `CCOC(=O)c1c(C)oc2c(F)c(F)c(F)c(F)c2c1=O`, the outcome is reported as “inactive”.
In the case of `CNc1ccc(Br)cc(C(=O)/C=C/c2cccc(OC)c2OC)c1=O`, the outcome is reported as “inactive”.
In the case of `CCOc1ccc2c(c1)C(=NNC(=O)c1ccncc1)c1cc(OCC)ccc1-2`, the outcome is reported as “inactive”.
In the case of `COc1ccc(C(=O)CSc2nn3c(=O)c(C(C)(C)C)nnc3s2)cc1`, the outcome is reported as “inactive”.
In the case of `COC(=O)c1ccc2c(=O)n(Cc3ccco3)c(SCC(=O)Nc3cc(C)on3)nc2c1`, the outcome is reported as “inactive”.
In the case of `CCN(CC)C(=O)CSc1nc2c(sc(=S)n2-c2ccccc2)c(=O)n1Cc1ccco1`, the outcome is reported as “inactive”.
With `CCOC(=O)c1ccc(/C=C2/C=C(c3ccccc3)N(c3ccc(Cl)c(C(=O)O)c3)C2=O)cc1` the outcome was “inactive”.
For `Cn1c(N)c(C(=O)COC(=O)c2cc(S(=O)(=O)N3CCOCC3)ccc2F)c(=O)n(C)c1=O`, the outcome was “inactive”.
With `Cc1ccc(Cl)cc1N1CCN(S(=O)(=O)c2ccc(-c3ccc(=O)[nH]n3)o2)CC1` the outcome was “inactive”.
In the case of `CCCn1c(=N)n(CC(=O)c2ccc([N+](=O)[O-])cc2)c2ccccc21`, the outcome is reported as “inactive”.
